According to PMC8384837, “Expanding the binding specificity for RNA recognition by a PUF domain”:

How the values were obtained:
Test in all cases: yeast three-hybrid, YBZ-1, SC-Leu-His + 0.5 mM 3-AT, 4 days
Conditions in all cases: tags: N-Gal4 AD-HA kept; label: inside an RPR1-promoter hybrid RNA with tandem MS2 sites; ssRNA
PUM1 PUF domain R4-DFA = PUM1 PUF domain R4-DFA (Homo sapiens, UniProt Q14671 828-1176, N971D;H972F;Q975A)
Method in brief: (§1)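 Matching RNA elements and Pumilio-1 PUF domain libraries, randomized at the three base-contacting residues of every repeat, were co-expressed from a centromeric plasmid in strain YBZ-1 (LexA–MS2 coat fusion, HIS3 reporter). The repeat regions were PCR-amplified and Illumina-sequenced from cells grown four days on SC-Leu (input) or SC-Leu-His + 0.5 mM 3-AT (selection). The interaction score is the log change in variant frequency from input to selection. It is computed in log2, with a pseudocount of 1 for absent variants.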

PUM1 PUF domain R7-GVK = PUM1 PUF domain R7-GVK (Homo sapiens, UniProt Q14671 828-1176, S1079G;N1080V;E1083K)
Method in brief: as §1

PUM1 PUF domain R7-GTR = PUM1 PUF domain R7-GTR (Homo sapiens, UniProt Q14671 828-1176, S1079G;N1080T;E1083R)
Method in brief: as §1

PUM1 PUF domain R3-SLE = PUM1 PUF domain R3-SLE (Homo sapiens, UniProt Q14671 828-1176, C935S;R936L;Q939E)
Method in brief: as §1

PUM1 PUF domain R6-SFR = target: T1, PUM1 PUF domain R6-SFR (Homo sapiens, UniProt Q14671 828-1176, N1043S;Y1044F;Q1047R)
T1 sequence: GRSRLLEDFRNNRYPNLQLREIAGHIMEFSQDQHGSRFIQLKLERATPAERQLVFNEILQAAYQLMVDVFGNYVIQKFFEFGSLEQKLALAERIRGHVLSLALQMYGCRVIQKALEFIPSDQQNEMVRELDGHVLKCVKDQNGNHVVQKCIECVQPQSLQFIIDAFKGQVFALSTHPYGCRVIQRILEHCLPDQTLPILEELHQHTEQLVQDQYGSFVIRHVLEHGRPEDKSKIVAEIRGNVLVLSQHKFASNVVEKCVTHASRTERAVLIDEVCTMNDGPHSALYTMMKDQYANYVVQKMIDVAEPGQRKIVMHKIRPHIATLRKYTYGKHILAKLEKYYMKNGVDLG
Method in brief: as §1

PUM1 PUF domain R5-KWG = PUM1 PUF domain R5-KWG (Homo sapiens, UniProt Q14671 828-1176, C1007K;R1008W;Q1011G)
Method in brief: as §1

PUM1 PUF domain R5-RGD = PUM1 PUF domain R5-RGD (Homo sapiens, UniProt Q14671 828-1176, C1007R;R1008G;Q1011D)
Method in brief: as §1

PUM1 PUF domain R5-DFW = PUM1 PUF domain R5-DFW (Homo sapiens, UniProt Q14671 828-1176, C1007D;R1008F;Q1011W)
Method in brief: as §1

PUM1 PUF domain R8-KFP = PUM1 PUF domain R8-KFP (Homo sapiens, UniProt Q14671 828-1176, N1122K;Y1123F;Q1126P)
Method in brief: as §1

PUM1 PUF domain R3-DRL = PUM1 PUF domain R3-DRL (Homo sapiens, UniProt Q14671 828-1176, C935D;Q939L)
Method in brief: as §1

Q: “GGCUAGAACUAGUGGAUCCCCCGGCGCCCGGCGGCUCGAGCCCGGGUAAGUGUACAUAGUCUGCAUGCCGCCGGGCGCCAUGCCUGCAGGUCGACUCUAGAAAACAUG” was tested. Which binding signal (PUM1 PUF domain R4-DFA) did it give?
A: Its binding signal is 6.02 log2 enrichment (interaction score).

Q: With “GGCUAGAACUAGUGGAUCCCCCGGCGCCCGGCGGCUCGAGCCCGGGUAAGUUUAAAUAGUCUGCAUGCCGCCGGGCGCCAUGCCUGCAGGUCGACUCUAGAAAACAUG” as the sequence, how does the binding signal (PUM1 PUF domain R7-GVK) read?
A: Its binding signal is 4.74 log2 enrichment (interaction score).

Q: And the binding signal (PUM1 PUF domain R7-GTR)?
A: Its binding signal is 4.38 log2 enrichment (interaction score).

Q: “GGCUAGAACUAGUGGAUCCCCCGGCGCCCGGCGGCUCGAGCCCGGGUAAGUGUAAGUAGUCUGCAUGCCGCCGGGCGCCAUGCCUGCAGGUCGACUCUAGAAAACAUG” was tested. Which binding signal (PUM1 PUF domain R3-SLE) did it give?
A: The binding signal was 3.8 log2 enrichment (interaction score).

Q: Which binding signal (PUM1 PUF domain R6-SFR) does the source give for “GGCUAGAACUAGUGGAUCCCCCGGCGCCCGGCGGCUCGAGCCCGGGUAAGUGCAAAUAGUCUGCAUGCCGCCGGGCGCCAUGCCUGCAGGUCGACUCUAGAAAACAUG” here?
A: Its binding signal is 7.11 log2 enrichment (interaction score).

Q: Which results are given for “GGCUAGAACUAGUGGAUCCCCCGGCGCCCGGCGGCUCGAGCCCGGGUAAGUGUCAAUAGUCUGCAUGCCGCCGGGCGCCAUGCCUGCAGGUCGACUCUAGAAAACAUG”?
A: binding signal (PUM1 PUF domain R5-KWG): 4.46 log2 enrichment (interaction score); binding signal (PUM1 PUF domain R5-RGD): 3.87 log2 enrichment (interaction score); binding signal (PUM1 PUF domain R5-DFW): 2.86 log2 enrichment (interaction score)

Q: Which binding signal (PUM1 PUF domain R8-KFP) does the source give for “GGCUAGAACUAGUGGAUCCCCCGGCGCCCGGCGGCUCGAGCCCGGGUAAGCGUAAAUAGUCUGCAUGCCGCCGGGCGCCAUGCCUGCAGGUCGACUCUAGAAAACAUG” here?
A: Its binding signal is 3.9 log2 enrichment (interaction score).

Q: Which binding signal (PUM1 PUF domain R3-DRL) does the source give for “GGCUAGAACUAGUGGAUCCCCCGGCGCCCGGCGGCUCGAGCCCGGGUAAGUGUAAAUAGUCUGCAUGCCGCCGGGCGCCAUGCCUGCAGGUCGACUCUAGAAAACAUG” here?
A: Its binding signal is 3.71 log2 enrichment (interaction score).

Q: What about the binding signal (PUM1 PUF domain R4-DFA) of the same sequence?
A: The binding signal was 2.78 log2 enrichment (interaction score).

Q: And the binding signal (PUM1 PUF domain R6-SFR)?
A: Its binding signal is 6.56 log2 enrichment (interaction score).

Q: What about the binding signal (PUM1 PUF domain R8-KFP) of the same sequence?
A: The binding signal was 4.88 log2 enrichment (interaction score).
